A selection: hits, their analogues and other compounds. The true share with any hit is near 4.2%.
hcDAF12 agonist = activates DAF-12 receptor from parasite H. contortus; HEK293 hcDAF-12 lit1-tk-luc reporter, luminescence; 0% DMSO, 100% Δ7-dafachronic acid; activation, % at 6.8 µM; hit rate 1.4% among 370,000; AID 652067;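 active means activation above the mean of all tested compounds plus 3 SD, cut at about 5.5% in these data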;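 further: 100% = response to 3 µM Δ7-dafachronic acid high control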
DAX1 inh = DAX1 (NR0B1) inhibition, primary screen; HEK293T StAR-luciferase reporter, SF-1/DAX-1 repression relief; inhibition, % at 6.8 µM; hit rate 1.1% among 370,000;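 active means inhibition above the mean over all tested compounds plus 3 SD, cut at about 3.6% in these data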;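 further: 0% = DAX-1 cells with DMSO and 100% = cells lacking DAX-1 with DMSO; higher inhibition means more luminescence from relief of DAX-1 repression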
hgDAF12 agonist = hgDAF-12 agonism, primary luciferase screen | HEK293 GAL4-hgDAF12 UAS-luciferase reporter, agonist luminescence; normalized to butyrate control | activation, % at 6.8 µM | hit rate 1.8% among 370,000 | AID 687014;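 active means activation above a cutoff set at the mean of all screened compounds plus 3 SD, cut at about 10% in these data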;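 further: 0% = DMSO wells and 100% = sodium butyrate wells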
ssDAF-12 act = activators of S. stercoralis DAF-12 nuclear receptor. HEK293 ssDAF-12/GRIP1 lit1-tk-luc reporter, luminescence; % of 3 µM dafachronic acid response. activation, % at 6.8 µM. hit rate 1% among 370,000;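 active means activation above the mean over all tested compounds plus 3 SD, cut at about 0.9% in these data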;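 further: 0% = DMSO-only wells and 100% = 3 µM delta7-dafachronic acid wells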
SMARCA2 act = SMARCA2 function activation, primary screen; MG213 cells, MMTV-luciferase reporter, dexamethasone, overnight; activation, % at 9.1 µM; hit rate 1% among 370,000; AID 652017; in the data active means activation above about 7.8%;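 further: 0% = vehicle wells and 100% = reference activator wells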
LXR ag = counter-screen for hcDAF-12 agonists: agonists of human LXR-beta; shares compounds with hcDAF12 agonist; activation, % at 6.8 µM; AID 743027; HEK293 Gal4-LXR tk-luc reporter, luminescence, 24 h; normalized: DMSO 0%, positive control 100%; 3,400 tested, under 10 active;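 active means mean percent activation of the reporter above a cutoff set as the average over tested compounds plus their standard deviation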
Target sequence (P55055 whole entry, looked up, the tested form may be a part): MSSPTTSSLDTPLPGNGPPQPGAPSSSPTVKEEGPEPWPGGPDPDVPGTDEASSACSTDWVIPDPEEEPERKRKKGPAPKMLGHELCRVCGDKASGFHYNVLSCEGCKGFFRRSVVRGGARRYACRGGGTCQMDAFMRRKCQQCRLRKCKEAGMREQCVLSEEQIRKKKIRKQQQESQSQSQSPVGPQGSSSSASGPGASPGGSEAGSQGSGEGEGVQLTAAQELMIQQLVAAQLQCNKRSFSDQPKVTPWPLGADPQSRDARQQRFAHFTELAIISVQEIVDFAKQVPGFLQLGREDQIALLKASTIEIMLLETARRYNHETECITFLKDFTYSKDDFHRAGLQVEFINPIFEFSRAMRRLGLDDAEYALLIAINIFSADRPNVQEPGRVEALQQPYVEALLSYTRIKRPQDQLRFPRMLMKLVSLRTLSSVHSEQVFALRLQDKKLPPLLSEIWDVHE
hcDAF12 conf = hcDAF-12 agonism, confirmation assay | shares compounds with hcDAF12 agonist | HEK293 hcDAF-12 lit1-tk-luc reporter, luminescence; % of Δ7-dafachronic acid response | activation, % at 6.8 µM | hit rate 61% among 3,400;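 active means mean activation across triplicate tests above the threshold derived from the earlier primary screen, cut at about 5.5% in these data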;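 further: 0% = DMSO only wells and 100% = 3 µM Δ7-dafachronic acid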
hgDAF12 ag = confirmation of H. glycines DAF-12 agonists; hit rate 80% among 3,300; activation, % at 6.8 µM; AID 743050; HEK293 GAL4-hgDAF12 luciferase reporter, agonist mode; percent of butyrate response; shares compounds with hgDAF12 agonist;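 active means mean activation over triplicate wells above the hit cutoff derived from the earlier primary screen, cut at about 11% in these data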;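 further: 0% = DMSO low control and 100% = 2 mM sodium butyrate high control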
LXR ag 2 = counter-screen for DAF-12 agonists: agonists of human LXR-beta; shares compounds with hgDAF12 agonist; HEK293 Gal4-LXR luciferase reporter, 24 h; activation, % at 6.8 µM; 3,300 tested, under 10 active;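 active means mean activation of the triplicate above a set limit carried over from the primary screen, none filed active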
The depositor's hits bear a star; . = not tested or not shown.

SMILES	hcDAF12 agonist	DAX1 inh	hgDAF12 agonist	ssDAF-12 act	SMARCA2 act	LXR ag	hcDAF12 conf	hgDAF12 ag	LXR ag 2
Cc1occc1C(=O)Nc1ccc2ccccc2c1	11.2*	2.3	14.3*	1.4*	6.8	1.1	5.5	15.7*	1.0
CC(=O)Nc1cccc(-c2csc(Nc3ccc(C)cn3)n2)c1	12.8*	5.5*	17.4*	0.6	3.2	2.1	8.3*	20.6*	1.2
O=C(Nc1ccc2c(c1)OCO2)c1noc2c1CCCC2	8.1*	1.8	15.0*	0.9	1.5	1.8	8.5*	16.3*	1.0
O=C(Nc1ccc2ccccc2c1)c1onc2c1CCCC2	11.6*	3.3	13.9*	1.4*	4.5	1.8	6.4*	21.2*	1.1
Cc1ccc(Nc2nc(-c3ccncc3)cs2)cc1	8.9*	4.2*	15.8*	2.4*	2.2	0.8	7.2*	19.3*	0.7
Nc1c(-c2ccccc2)cnn1-c1cccc(Cl)c1	7.1*	2.5	15.0*	-0.2	3.9	0.9	4.2	16.6*	0.7
Cc1ccc(CN2C(C(=O)NC3CCCC3)CSCCS2(=O)=O)cc1 (stereo unspecified)	0.6	0.2	2.7	-1.0	-0.8	.	.	.	.
Cc1[nH]c2ccccc2c1/C=N/NC(=O)CNC(=O)c1cccs1	0.1	0.2	0.5	-1.4	-1.9	.	.	.	.
CCOc1nc(C)ccc1-c1noc(-c2ccccn2)n1	-2.0	1.3	1.1	-0.6	4.3	.	.	.	.
Cc1ccc(-c2nnc(SCC(=O)Nc3ccc(F)cc3F)n2Cc2ccco2)cc1	-1.8	0.5	2.0	-1.9	-2.8	.	.	.	.
COC(=O)C1CN(Cc2cn(Cc3ccc(C)cc3)nn2)CCS(=O)(=O)N1Cc1ccccc1 (stereo unspecified)	-1.1	-0.6	-0.8	-1.1	0.8	.	.	.	.
Cc1cccc(C(=O)Nc2ccc3ccccc3c2)c1	7.0*	3.5	13.8*	0.8	3.2	2.0	6.5*	23.3*	1.0
Cc1ccccc1Cn1cc(CN2[C@H](C)COc3cc(Br)ccc3S2(=O)=O)nn1	-2.2	0.8	-0.5	-1.2	-0.1	.	.	.	.
Cc1ncc(C)c2c([N+](=O)[O-])cccc12	-1.4	-0.1	-1.8	-1.7	-3.9	.	.	.	.
CN(C)c1ccc(/C=C/c2nnnn2-c2ccccc2)cc1	11.0*	3.0	16.9*	0.2	4.3	1.1	6.1*	21.6*	0.9
COc1ccc(CN2C[C@H](COCc3ccccc3)Oc3cccc(N4CCCC4)c3S2(=O)=O)cc1	-0.4	-0.4	1.9	-0.6	0.1	.	.	.	.
COc1cccc(C(=O)Nc2ccc3ccccc3c2)c1	7.5*	1.5	17.1*	0.5	2.2	1.9	9.9*	24.3*	1.5
CN=C1S/C(=C\c2ccc(O)c(Br)c2)C(=O)N1C	-2.3	-0.6	-0.2	-0.4	0.8	.	.	.	.
O=C(Nc1cc(Cl)ccc1F)C1CCCN1S(=O)(=O)c1cccc2cccnc12 (stereo unspecified)	-3.8	-1.5	-1.5	-2.0	-3.2	.	.	.	.
Cn1cc(-c2ccccc2C(=O)O)c(=O)c2ccccc21	1.5	0.1	-2.7	-0.7	-3.6	.	.	.	.
Cn1cccc1C=NNC(=O)c1cc(-c2ccc(Cl)cc2)n[nH]1	-1.1	0.3	4.4	-1.4	-1.5	.	.	.	.
CC(C)(C)NC(=O)C(c1ccc(C(F)(F)F)cc1)n1c(=O)c(-c2ccco2)nc2ccccc21 (stereo unspecified)	2.0	0.1	2.4	-0.9	-4.4	.	.	.	.
Cc1ccc(S(=O)(=O)Nc2ccc(F)c(F)c2O)cc1	-1.1	-0.6	3.0	-1.2	-1.9	.	.	.	.

Assay outcomes as filed in PubChem BioAssay.
